# Compound activity as filed in PubChem BioAssay.
# Most compounds without a hit are left out; they make up all but 7.3% or so of the library.
# Rab9 prom act: qHTS Assay for Rab9 Promoter Activators. Huh7 Rab9 promoter-luciferase reporter, luminescence, 24 h. Potency, µM (series often up to 9.22 µM), inactives show at the highest dose activation, negative = inhibition, usual class: activators. 320,000 compounds, 2.8% hits. AID 485297, 2010; also: % of control where 0% means no effect; nearly all actives have a fitted effect of over 60% in size
#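 Luminescence read-out: Huh7 cells stably expressing Rab9-luciferase, treated 24 h with compound at 37 °C, then lysed with luciferase reagent for 10 min at ambient before reading.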
# ELG1 genotox: qHTS screen for small molecules that induce genotoxicity in human embryonic kidney (HEK293T) cells expressing luciferase-tagged ELG1. 330,000 compounds, 1.3% hits. Potency, µM (doses to about 46 µM), for inactives: at the top dose activity change, positive = activation, actives largely listed as activators. AID 504466, 2011. HEK293T ELG1-luciferase reporter, luminescence, 16 h; also: % of control where 0% means no effect; nearly all actives have a fitted effect of over 60% in size
#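 DMSO vehicle served as control against compound-treated ELG1-luciferase HEK293T cells; exposure lasted 16 hr at 37 °C and 5% CO2, followed by ONE-Glo luminescence detection after 30 min.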
# FLuc modulator: qHTS profiling assay for firefly luciferase inhibitor/activator using purifed enzyme and Km concentrations of substrates (counterscreen for miR-21 project) | purified FLuc, Km substrates, luminescence inhibition | Potency, µM (titrated, usually from 57.5 µM), inactives show at the top dose activity change, negative = inhibition, usual class: inhibitors | 360,000 compounds, 6.9% hits | AID 588342, 2011;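 also: plate controls were vehicle for no effect and reference inhibitor for full effect; nearly all actives have a fitted effect of over 55% in size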
# Target sequence (P08659 whole entry, looked up): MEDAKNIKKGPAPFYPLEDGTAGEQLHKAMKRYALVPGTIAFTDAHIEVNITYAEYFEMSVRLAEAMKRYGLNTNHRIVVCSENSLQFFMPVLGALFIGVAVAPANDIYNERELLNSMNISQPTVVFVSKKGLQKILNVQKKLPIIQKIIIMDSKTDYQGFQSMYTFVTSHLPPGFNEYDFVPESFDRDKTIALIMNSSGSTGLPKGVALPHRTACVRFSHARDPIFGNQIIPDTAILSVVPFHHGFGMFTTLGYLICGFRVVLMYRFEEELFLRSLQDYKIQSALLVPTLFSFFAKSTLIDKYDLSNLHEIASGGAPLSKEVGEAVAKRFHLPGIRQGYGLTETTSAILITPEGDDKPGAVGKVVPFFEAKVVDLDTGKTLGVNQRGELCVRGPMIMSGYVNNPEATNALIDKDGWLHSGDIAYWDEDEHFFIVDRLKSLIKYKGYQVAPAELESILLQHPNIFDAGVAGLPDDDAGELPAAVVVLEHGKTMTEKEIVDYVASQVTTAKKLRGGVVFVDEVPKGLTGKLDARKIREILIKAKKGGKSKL
#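 Purified P. pyralis luciferase (10nM final) with 10uM D-luciferin and 10uM ATP (Km levels) in 50mM Tris acetate pH 7.5, 10mM Mg acetate, 0.01% Tween-20, 0.05% BSA; qHTS 6-point titration, ~60 µM downward; luminescence read.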
# SMN2 splice up: qHTS Assay for Enhancers of SMN2 Splice Variant Expression. HEK293 SMN2-luciferase splicing reporter, luminescence, 30-36 h. Potency, µM (titrated, usually from 46.1 µM), for inactives: top-dose activity change, positive = activation, usual class: activators. 210,000 compounds, 2.8% hits. AID 1458, 2008; also: % of control where 0% means no effect; nearly all actives have a fitted effect of over 55% in size
#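 qHTS luciferase splicing reporter: luminescence rises when SMN2 exon 7 is included in transfected HEK293 cells. Compound exposure lasted 30-36 h at 37C, with 4.5 mM final sodium butyrate as control, followed by a ONE-Glo read.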
# Luc counter: Counterscreen for Luciferase (Kinase-Glo TM) Inhibition | Kinase-Glo luciferase, ATP luminescence, 8 min | Potency, µM (series often up to 38.3 µM), for the others: at the top dose activity change, negative = inhibition, hits mostly inhibitors | 200,000 compounds, 0.28% hits | AID 1379, 2008; also: % is scaled to controls: 0 for no effect and ±100 for the full control effect; nearly all actives have a fitted effect of over 60% in size
#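 Recombinant Kinase-Glo luciferase, 10 uM ATP (linear range), luciferin; imidazole pH 7.2 / KCl / MgCl2 / Tween / BSA buffer; 8 min RT; luminescence.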
# NPC1 promoter act: qHTS Assay for NPC1 Promoter Activators; Huh7 NPC1 promoter luciferase reporter, 24 h; Potency, µM (highest dose often 9.22 µM), for the others: at the highest dose activation, actives largely listed as activators; 320,000 compounds, 2.4% hits; AID 485313, 2010; also: % of control where 0% means no effect; nearly all actives have a fitted effect of over 60% in size
#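 Compounds in DMSO were transferred onto Huh7 NPC1-luciferase reporter cells pre-incubated 2 h; after 24 h at 37 °C, Amplite reagent was dispensed and luminescence recorded 10 min later.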
# * marks the source's active call; other numbers are inactive results; ? = inconclusive; · = no result given. Calls follow the shape of the dose curve; as a rule, active = well fitted curve in the direction sought with a large enough effect; inconclusive = small, poorly fitted or top-dose-only effect, or another doubt; inactive = no such curve, though single readings can be large; an effect the other way counts as inactive or inconclusive. Potency is read from the fitted curve at half-maximal effect.
SMILES,Rab9 prom act,ELG1 genotox,FLuc modulator,SMN2 splice up,Luc counter,NPC1 promoter act
CC(C)n1c(SCC(=O)c2ccc(F)cc2)nc2c(sc3ccccc32)c1=O,·,·,-1.1%,·,·,·
CC(NC(=O)c1sc2ncccc2c1-n1cccc1)c1ccccc1 (stereo unspecified),·,·,-10.3%,·,·,·
CC(=O)n1cc(/C=N/NC(N)=S)c2ccccc21,-0.9%,18.1%,-0.4%,?,6.9%,-0.3%
Cc1cccc(OCCSc2nc3ccc(NC(=O)c4cccs4)cc3s2)c1,·,·,1.1%,·,·,·
COc1ccc(N2CCN(C(=O)c3sc4nc5n(c(=O)c4c3C)CCC5)CC2)cc1,·,·,7.7%,·,·,·
Cc1nc2ccc(NC(=O)c3ccccc3)cc2s1,2.82µM*,?,19µM*,22.4µM*,-2.3%,2.82µM*
